Test: qHTS profiling of the MIPE4 collection as inhibitors of Plasmodium falciparum (DD2) proliferation (AID 743345)
Conditions: P. falciparum Dd2 in erythrocytes, SYBR Green DNA, 72 h; at 28.5 µM (top of the series) unless noted
Procedure, shortened: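 Erythrocytes infected with P. falciparum (0.3% parasitemia, 2.5% hematocrit) incubated with compounds 72 h at 37 C, 5% CO2. Lysis with saponin/Triton buffer containing SYBR Green I, overnight at room temperature in the dark; DNA fluorescence (485/535 nm) normalised to 0.29 uM artemisinin and DMSO.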

Structure (SMILES) | parasite growth remaining, % of DMSO control (lower = more inhibition)
N=C(N)c1ccc2cc(OC(=O)c3ccc(N=C(N)N)cc3)ccc2c1 | 9.8%
CNC[C@H](O)c1ccc(O)c(O)c1 | 70.6% [at 57.5 µM]
O=C(NOCC1CC1)c1ccc(F)c(F)c1Nc1ccc(I)cc1Cl | 91.6%
CCC[C@@H]1C[C@@H](C(=O)N[C@@H]([C@H]2O[C@H](SC)[C@H](O)[C@@H](O)[C@H]2O)[C@@H](C)O)N(C)C1 | 50.3%
CN(C)C(=O)COC(=O)Cc1ccc(OC(=O)c2ccc(N=C(N)N)cc2)cc1 | 93%
CC1(C)NC(=O)N(c2ccc([N+](=O)[O-])c(C(F)(F)F)c2)C1=O | 106%
Cc1cc(C2CCCCC2)n(O)c(=O)c1 | 7.36%
NC(=NCc1ccccc1)NC(=O)c1nc(Cl)c(N)nc1N | 98.4%
Cn1c(NCCN(CCO)CCCc2ccc([N+](=O)[O-])cc2)cc(=O)n(C)c1=O | 76.1%
COc1cc2nc(N3CCN(C(=O)C4CCCO4)CC3)nc(N)c2cc1OC (configuration not stated) | 76.4%
O=c1c(O)c(-c2ccc(O)cc2O)oc2cc(O)cc(O)c12 | 71%
O=C(CCc1ccc(O)cc1)c1c(O)cc(O)cc1O | 96.7%
CC(=O)O[C@H]1C(=O)[C@@]2(C)C([C@H](OC(=O)c3ccccc3)[C@]3(O)C[C@H](OC(=O)[C@H](O)[C@@H](NC(=O)c4ccccc4)c4ccccc4)C(C)=C1C3(C)C)[C@]1(OC(C)=O)CO[C@@H]1C[C@@H]2O (some centres not stated) | 14.4%
NCCCCNCCCN | 95.4%
CCCc1cc(=O)[nH]c(=S)[nH]1 | 93.3%
Cc1cccc(CN2CCN(C(c3ccccc3)c3ccc(Cl)cc3)CC2)c1 (configuration not stated) | 7.56%

Structure (SMILES) | parasite growth remaining, % of DMSO control (lower = more inhibition)
N[C@@H](Cc1cc(I)c(Oc2cc(I)c(O)c(I)c2)c(I)c1)C(=O)O | 89.9%
COC(=O)N[C@H](C(=O)N[C@@H](Cc1ccccc1)[C@@H](O)CN(Cc1ccc(-c2ccccn2)cc1)NC(=O)[C@@H](NC(=O)OC)C(C)(C)C)C(C)(C)C | 18.2%
Cc1ccc(S(=O)(=O)NC(=O)NN2CC3CCCC3C2)cc1 (configuration not stated) | 13.9%
CN(c1nccc(=O)[nH]1)C1CCN(c2nc3ccccc3n2Cc2ccc(F)cc2)CC1 | 81.9%
Cc1cc2cc3c(C)cc(=O)oc3c(C)c2o1 | 95.8%
CN(C)CCCC1(c2ccc(F)cc2)OCc2cc(C#N)ccc21 (configuration not stated) | 63.7%
Nc1ncn([C@H]2C[C@H](O)[C@@H](CO)O2)c(=O)n1 | 99.3%
COC(=O)C1=C(C)NC(C)=C(C(=O)OC(C)C)C1c1cccc2nonc12 (configuration not stated) | 96.4%
CCCCCCCCOc1ccccc1C(=O)Nc1ccc(C(=O)OCC[N+](C)(CC)CC)cc1 | 5.8%
CS(=O)(=O)OCCCCOS(C)(=O)=O | 77.1%
Nc1ccc(S(N)(=O)=O)cc1 | 15.1%
O=C1NC(=O)C(c2ccccc2[N+](=O)[O-])=C1Nc1ccc(O)c(Cl)c1 | 87.1%
COC(=O)C1=C(C)NC(C)=C(C(=O)OCCCN2CCC(c3ccccc3)(c3ccccc3)CC2)C1c1cccc([N+](=O)[O-])c1 (configuration not stated) | 107%
OC(CN1CCN(c2cccc(Cl)c2)CC1)C(c1ccccc1)c1ccccc1 (configuration not stated) | 90.9%
COc1cc2c(N3CCN(C(=O)Nc4ccc(OC(C)C)cc4)CC3)ncnc2cc1OCCCN1CCCCC1 | 8.31%
CC(=O)NC[C@H]1CN(c2ccc(N3CCOCC3)c(F)c2)C(=O)O1 | 87.8%

From PubChem BioAssay (NCATS)
